In experiment [1] the target is Aryl hydrocarbon receptor (Homo sapiens) (UniProt P35869). The experiment can be described thus: qHTS assay to identify small molecule that activate the aryl hydrocarbon receptor (AhR) signaling pathway (AID 743085).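 Further: HG2L7.5c1 human HepG2 liver cells with stably integrated DRE-driven firefly reporter; series mostly up to about 70 µM; nearly all actives have a fitted effect of over 15% in size.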 Put shortly: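 HepG2 cells (HG2L7.5c1) stably carrying a firefly luciferase reporter driven by 20 dioxin responsive elements were exposed to compound for 24 h at 37C after a 5 h settling period; luminescence rise (ONE-Glo) indicated activation.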
Sequence of Aryl hydrocarbon receptor (Homo sapiens) (P35869 whole entry, looked up): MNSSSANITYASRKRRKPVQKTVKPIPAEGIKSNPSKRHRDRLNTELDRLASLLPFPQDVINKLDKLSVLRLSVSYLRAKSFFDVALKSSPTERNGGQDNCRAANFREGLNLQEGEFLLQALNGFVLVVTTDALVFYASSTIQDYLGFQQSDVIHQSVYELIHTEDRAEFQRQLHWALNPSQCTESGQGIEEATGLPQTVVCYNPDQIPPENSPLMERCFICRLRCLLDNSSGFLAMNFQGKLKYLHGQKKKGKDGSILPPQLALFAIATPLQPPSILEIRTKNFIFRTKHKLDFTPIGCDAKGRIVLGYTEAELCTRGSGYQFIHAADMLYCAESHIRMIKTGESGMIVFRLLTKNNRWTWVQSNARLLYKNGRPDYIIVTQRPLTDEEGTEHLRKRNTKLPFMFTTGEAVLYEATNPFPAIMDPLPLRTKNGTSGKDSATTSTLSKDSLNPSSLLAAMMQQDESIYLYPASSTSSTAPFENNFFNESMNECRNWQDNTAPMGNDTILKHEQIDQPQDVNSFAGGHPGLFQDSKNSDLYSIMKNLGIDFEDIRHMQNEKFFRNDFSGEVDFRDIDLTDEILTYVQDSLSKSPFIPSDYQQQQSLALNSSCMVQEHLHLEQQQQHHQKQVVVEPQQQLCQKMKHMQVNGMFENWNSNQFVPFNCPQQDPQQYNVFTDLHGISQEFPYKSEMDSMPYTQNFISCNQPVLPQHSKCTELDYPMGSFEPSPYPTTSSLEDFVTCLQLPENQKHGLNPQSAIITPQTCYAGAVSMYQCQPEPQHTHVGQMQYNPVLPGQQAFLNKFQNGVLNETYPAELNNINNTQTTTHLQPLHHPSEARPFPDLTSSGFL
(In general: In qHTS, concentration-response curves come from the screen itself.)

The nature of experiment [2]: qHTS assay to identify small molecule that activate the aryl hydrocarbon receptor (AhR) signaling pathway - cell viability counter screen (AID 743086). Further: series mostly up to about 70 µM; nearly all actives have a fitted effect of over 45% in size. An outline of the steps: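 Cytotoxicity counter screen: CellTiter-Fluor signal (30 min, 37 C) in 4000 HepG2 cells/well carrying the DRE-luciferase reporter, following 24 h compound exposure at 37 C.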
Experiment [3] in a line: qHTS assay to identify small molecule antagonists of the peroxisome proliferator-activated receptor gamma (PPARg) signaling pathway - cell viability counter screen (AID 743194). Further: nearly all actives have a fitted effect of over 55% in size. Further: potency means the concentration at half of the fitted maximal effect. An outline of the steps: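 Viability was measured as CellTiter-Glo luminescence in GeneBLAzer PPARg UAS-bla HEK293H cells. These cells had been exposed 17 h at 37 C to compounds together with rosiglitazone at 50 nM final, with the beta-lactamase readout taken in the same wells.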

Experiment [4] in a line: qHTS assay for small molecule agonists of the antioxidant response element (ARE) signaling pathway - cell viability counter screen (AID 743203; calls by dose curve; further: nearly all actives have a fitted effect of over 55% in size; further: potency means the concentration at half of the fitted maximal effect). Put shortly:
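Following 16 hrs of compound treatment at 37C, HepG2 cells with an ARE-controlled beta-lactamase gene were lysed with CellTiter-Glo. Luminescence was read after 30 min at room temperature.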

Experiment [5] can be described thus: qHTS assay for small molecule activators of the heat shock response signaling pathway - cell viability counter screen (AID 743209). Further: nearly all actives have a fitted effect of over 50% in size. Further: potency means the concentration at half of the fitted maximal effect. An outline of the steps: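 Readout: CellTiter-Glo luminescence, 30 min at room temperature. System: HSE-bla HeLa cells, 1500/well, plated overnight. Treatment: compounds in DMSO, 5 h at 37 C.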
Experiment [6] is described as follows: qHTS assay for small molecule activators of the heat shock response signaling pathway (AID 743210; active means well fitted activation curve with a large enough effect in the signal ratio in the repeat runs, with a control signal flat, not every such curve was filed as active; the % refers to the signal ratio;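 further: HeLa cells with beta-lactamase reporter driven by heat shock elements; series mostly up to about 63 µM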). An outline of the steps:
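HeLa HSE-bla cells, overnight plating; cpd in DMSO 5 h, 37 C; LiveBLAzer B/G FRET substrate 2.5 h RT; fluorescence intensity read.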

A short description of experiment [7]: qHTS assay to identify small molecule agonists of the peroxisome proliferator-activated receptor delta (PPARd) signaling pathway - cell viability counter screen (AID 743211). Further: nearly all actives have a fitted effect of over 55% in size. Further: potency means the concentration at half of the fitted maximal effect. An outline of the steps: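 PPARd-bla HEK293H cells (UAS-beta-lactamase reporter) were treated with compounds for 17 h at 37 C. Viability was then read in the same wells by CellTiter-Glo luminescence after 30 min at room temperature.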

Experiment [8] concerns the target Peroxisome proliferator-activated receptor delta (Homo sapiens) (UniProt Q03181). As to the kind of experiment: qHTS assay to identify small molecule agonists of the peroxisome proliferator-activated receptor delta (PPARd) signaling pathway (AID 743212; calls by dose curve; further: potency means the concentration at half of the fitted maximal effect). An outline of the steps: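 HEK293H PPARd-bla cells; 5 h preincubation 37 C/5% CO2; compound (DMSO) 37 C; LiveBLAzer B/G FRET substrate 2 h RT; fluorescence intensity.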

Experiment [9] is described as follows: qHTS assay to identify small molecule antagonists of the peroxisome proliferator-activated receptor delta (PPARd) signaling pathway - cell viability counter screen (AID 743213). Further: nearly all actives have a fitted effect of over 50% in size. Further: potency means the concentration at half of the fitted maximal effect. Put shortly: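 Agonist-stimulated (L165041, 300 nM final) HEK293H PPARd UAS-bla cells are exposed to compounds for 17 h at 37 C, and ATP-based luminescence (CellTiter-Glo) from the same wells reports cytotoxicity.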

Experiment [10] has as its target Peroxisome proliferator-activated receptor delta (Homo sapiens) (UniProt Q03181). The experiment can be described thus: qHTS assay to identify small molecule antagonists of the peroxisome proliferator-activated receptor delta (PPARd) signaling pathway (AID 743215; active means well fitted inhibition curve with a large enough effect in the signal ratio in the repeat runs, not every such curve was filed as active; the % refers to the signal ratio; further: series mostly up to about 62 µM). An outline of the steps:
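HEK293H UAS-bla, PPARd; agonist L165041 300 nM final with cpd in DMSO; 37 C 17 h; FRET substrate, RT 2 h; fluorescence intensity.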

Experiment [11] is described as follows: qHTS assay to identify small molecule agonists of the farnesoid-X-receptor (FXR) signaling pathway - cell viability counter screen (AID 743218). Further: nearly all actives have a fitted effect of over 45% in size. Further: potency means the concentration at half of the fitted maximal effect. An outline of the steps:
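Parallel cytotoxicity test: compound-treated (16 h, 37 C) HEK 293T FXR-bla reporter cells were lysed with CellTiter-Glo and luminescence recorded.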

Experiment [12] can be described thus: qHTS assay to identify small molecule antagonists of the farnesoid-X-receptor (FXR) signaling pathway - cell viability counter screen (AID 743221; active means well fitted cell-killing curve with a large enough effect in the repeat runs, not every such curve was filed as active; further: nearly all actives have a fitted effect of over 50% in size). Put shortly:
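FXR-UAS-bla HEK 293T cells were treated with test compounds plus chenodeoxycholic acid (50 uM final) for 16 h at 37 C. Cell viability in the same wells was then read as CellTiter-Glo luminescence after 30 min at room temperature.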

Experiment [13] concerns the target Vitamin D3 receptor (Homo sapiens) (UniProt P11473). The experiment can be described thus: qHTS assay to identify small molecule agonists of the vitamin D receptor (VDR) signaling pathway (AID 743222; calls by dose curve). An outline of the steps: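 In VDR-bla cells, compound-induced beta-lactamase expression is quantified by FRET substrate fluorescence. Treatment lasts 16 h at 37C; substrate develops 2 h at room temperature.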

Experiment [14] is described as follows: qHTS assay to identify small molecule agonists of the vitamin D receptor (VDR) signaling pathway - cell viability counter screen (AID 743224). Further: nearly all actives have a fitted effect of over 50% in size. Further: potency means the concentration at half of the fitted maximal effect. An outline of the steps:
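Plated VDR-bla cells (4 h, 37C) received compound, incubated 16 h, then LiveBLAzer substrate 2 h RT; CellTiter-Glo added afterwards, luminescence read at 30 min.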

Experiment [15] concerns the target Bile acid receptor (Homo sapiens) (UniProt Q96RI1). The experiment can be described thus: qHTS assay to identify small molecule antagonists of the farnesoid-X-receptor (FXR) signaling pathway (AID 743217; active means well fitted inhibition curve with a large enough effect in the signal ratio in the repeat runs, not every such curve was filed as active; the % refers to the signal ratio; further: potency means the concentration at half of the fitted maximal effect). Put shortly: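 GeneBLAzer FXR-UAS-bla HEK 293T, CDCA-stimulated (50 uM final). Compound treatment 16 h, 37 °C. Detection: beta-lactamase cleavage of B/G FRET substrate, fluorescence.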

Experiment [16] has as its target Vitamin D3 receptor (Homo sapiens) (UniProt P11473). As to the kind of experiment: qHTS assay to identify small molecule antagonists of the vitamin D receptor (VDR) signaling pathway (AID 743223; active means well fitted inhibition curve with a large enough effect in the signal ratio in the repeat runs, not every such curve was filed as active; the % refers to the signal ratio). An outline of the steps:
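VDR-bla cells were plated, incubated 4 h at 37C, then given compound and 1alpha,25-dihydroxyvitamin D3 (3 nM final). After 16 h at 37C, LiveBLAzer B/G FRET substrate was added for 2 h at room temperature and fluorescence read.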

Experiment [17] can be described thus: qHTS assay for small molecule agonists of the antioxidant response element (ARE) signaling pathway (AID 743202; active means well fitted activation curve with a large enough effect in the signal ratio in the repeat runs, not every such curve was filed as active; the % refers to the signal ratio; further: potency means the concentration at half of the fitted maximal effect). An outline of the steps:
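Quantitative high-throughput format in HepG2 cells bearing an integrated ARE-beta-lactamase reporter. Compound exposure lasted 16 h at 37 C, and fluorescence was read 2 h after adding LiveBLAzer B/G substrate at room temperature.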

Results filed as inconclusive are left out. Active and inactive are the calls of the source. Unless noted, the call rests on the fitted dose curve; in most records, active means well fitted curve in the direction sought with a large enough effect in the repeat runs; inconclusive means weak or mixed curves; inactive means no such curve, though single readings can be large; an effect the other way counts as inactive or inconclusive.

Sequence of Vitamin D3 receptor (Homo sapiens) (P11473 whole entry, looked up): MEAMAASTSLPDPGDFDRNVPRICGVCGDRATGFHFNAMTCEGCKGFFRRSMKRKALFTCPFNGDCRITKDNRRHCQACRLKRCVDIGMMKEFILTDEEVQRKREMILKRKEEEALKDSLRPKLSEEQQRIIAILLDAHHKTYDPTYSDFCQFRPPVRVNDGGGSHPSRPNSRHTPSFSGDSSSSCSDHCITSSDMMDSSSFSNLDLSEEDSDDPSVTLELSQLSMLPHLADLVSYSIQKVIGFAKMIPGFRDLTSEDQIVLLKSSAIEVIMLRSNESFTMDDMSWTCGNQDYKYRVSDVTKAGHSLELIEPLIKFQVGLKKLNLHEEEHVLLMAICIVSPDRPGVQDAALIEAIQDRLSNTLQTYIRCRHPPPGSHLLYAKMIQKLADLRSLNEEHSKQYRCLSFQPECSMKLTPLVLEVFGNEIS
Sequence of Peroxisome proliferator-activated receptor delta (Homo sapiens) (Q03181 whole entry, looked up): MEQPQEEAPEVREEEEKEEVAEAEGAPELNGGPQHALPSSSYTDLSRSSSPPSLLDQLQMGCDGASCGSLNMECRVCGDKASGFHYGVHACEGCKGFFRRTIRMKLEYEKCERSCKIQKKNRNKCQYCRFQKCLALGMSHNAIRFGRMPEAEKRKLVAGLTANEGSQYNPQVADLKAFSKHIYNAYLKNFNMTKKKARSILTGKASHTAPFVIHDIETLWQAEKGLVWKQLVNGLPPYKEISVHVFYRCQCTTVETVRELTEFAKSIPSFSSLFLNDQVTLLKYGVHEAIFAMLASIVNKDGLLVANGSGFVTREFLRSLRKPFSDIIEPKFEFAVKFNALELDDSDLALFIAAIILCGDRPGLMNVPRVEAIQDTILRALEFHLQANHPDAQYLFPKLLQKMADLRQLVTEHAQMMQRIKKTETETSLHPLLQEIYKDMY
Sequence of Bile acid receptor (Homo sapiens) (Q96RI1 whole entry, looked up): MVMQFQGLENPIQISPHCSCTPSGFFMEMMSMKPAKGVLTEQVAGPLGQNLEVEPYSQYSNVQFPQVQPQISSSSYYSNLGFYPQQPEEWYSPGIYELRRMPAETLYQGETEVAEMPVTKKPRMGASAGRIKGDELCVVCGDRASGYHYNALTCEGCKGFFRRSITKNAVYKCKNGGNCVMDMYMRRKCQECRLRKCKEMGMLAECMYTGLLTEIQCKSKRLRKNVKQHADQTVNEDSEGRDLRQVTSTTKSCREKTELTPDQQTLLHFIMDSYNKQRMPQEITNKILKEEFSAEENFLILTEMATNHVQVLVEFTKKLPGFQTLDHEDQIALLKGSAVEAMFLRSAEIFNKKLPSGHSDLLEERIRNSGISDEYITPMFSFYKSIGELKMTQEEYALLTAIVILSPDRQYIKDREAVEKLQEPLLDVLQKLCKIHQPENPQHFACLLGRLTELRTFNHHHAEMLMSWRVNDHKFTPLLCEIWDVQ

In the case of `O=c1[nH]c2ccc(Cl)cc2o1`, the Potency result in experiment [1], in experiment [2], in [3], in experiment [4], in experiment [5] and in experiment [6] was “inactive” throughout. For the same compound, the Potency entry in experiment [7], in experiment [8], in experiment [9], in [10], in experiment [11] and in experiment [12] was “inactive” in each case. Moreover, the Potency result in [13] and in [14] was “inactive” throughout.

For the compound `CCCCCCCCOc1ccc(C(=O)O)cc1`, the Potency entry in experiment [1], in experiment [2], in experiment [3], in experiment [4], in [7] and in [9] was “inactive” each time. Also, the Potency entry in experiment [10], in experiment [15], in experiment [11], in experiment [12], in experiment [16] and in [14] was “inactive” in each case. Besides, the Potency in [8] is 7.67 µM (active).

As for `CC1(CN2CCC(n3c(=O)[nH]c4ccccc43)CC2)OCc2ccccc2-n2cccc21` (configuration not stated), the Potency result in [1], in experiment [2], in experiment [6], in [10], in experiment [12] and in experiment [16] was “inactive” throughout. Besides, the Potency in experiment [4] and in experiment [7] was 33.5 µM (active) each time.

On to `CCCCCCCCCCCCCCN(CCO)CCO`, for which the Potency entry in [1], in experiment [2] and in experiment [13] was “inactive” each time. Further, the Potency is 43.6 µM (active) in [3]; 61.1 µM (active) in experiment [4]; 24.5 µM (active) in experiment [5]; 43.6 µM (active) in experiment [7]; 49 µM (active) in [9]; 49 µM (active) in experiment [15]. The Potency in experiment [11] is 43.6 µM (active); in experiment [14], 24.5 µM (active).

Regarding `CC(=O)[C@H]1[C@H](C#N)C[C@H]2[C@@H]3CC=C4C[C@@H](O)CC[C@]4(C)[C@H]3CC[C@@]21C`, the Potency entry in experiment [1], in experiment [2], in experiment [3], in [4], in experiment [7] and in experiment [8] was “inactive” throughout. In addition, the Potency entry in experiment [10], in [15], in [11], in experiment [12] and in experiment [14] was “inactive” throughout.

Consider `C=C/C(C)=C/C/C=C(\C)CCC=C(C)C`, for which the Potency result in experiment [1], in experiment [2], in experiment [3], in experiment [8], in [9] and in [10] was “inactive” in each case. Besides, the Potency result in experiment [15], in experiment [12], in [16] and in experiment [14] was “inactive” in each case.

On to `CN1C(=O)OC(C)(C)C1=O`, for which the Potency result in [1], in [2], in experiment [3], in experiment [4], in experiment [5] and in experiment [6] was “inactive” throughout. For the same compound, the Potency entry in [7], in experiment [8], in experiment [9], in [10], in experiment [11] and in experiment [12] was “inactive” throughout. Further, in experiment [14], the Potency entry was “inactive”.

As to `CCOc1cccc(-n2cc(C(=O)N3CCN(c4cc(C(=O)O)c5ccccc5c4)CC3)nc2-c2ccc(C)cc2)c1`, the Potency result in [1], in experiment [2], in experiment [10], in [15] and in [12] was “inactive” throughout. Also, the Potency in experiment [3] is 18.6 µM (active); in experiment [17], 9.25 µM (active); in experiment [7], 37.1 µM (active); in experiment [11], 46.7 µM (active).

For `CCCCCCNC(=O)n1cc(F)c(=O)[nH]c1=O`, the Potency entry in experiment [1], in experiment [2], in experiment [3], in experiment [4], in experiment [5] and in experiment [6] was “inactive” throughout. In addition, the Potency entry in [7], in experiment [8], in experiment [9], in [10], in experiment [12] and in [13] was “inactive” in each case. The Potency result in experiment [16] and in [14] was “inactive” each time.

For the compound `CC(C)(O)c1ccc(CNC(=O)c2cccnc2Oc2ccc3nonc3c2)cc1`, the Potency result in experiment [1], in experiment [2], in experiment [3], in experiment [4], in experiment [5] and in [6] was “inactive” throughout. The Potency result in experiment [7], in experiment [8], in experiment [9], in experiment [10], in experiment [11] and in [12] was “inactive” each time. The Potency result in [16] and in [14] was “inactive” in each case.
